rCAG RNA binder: binders of r(CAG) RNA repeats, primary screen, biochemical, fluorescence; r(CAG) RNA repeat, TO-PRO-1 dye displacement fluorescence; inhibition, % at 3 µM; 1.3% of 370,000 active;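 active = inhibition above the plate cutoff, the mean of all test compounds on that plate plus 3 SD, cut at about 35% in these data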;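 note: 0% = DMSO alone and 100% = 100 µM mitoxantrone as full dye displacement; higher means more dye released from RNA so lower well fluorescence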
MsrA inh: bovine MsrA enzyme inhibitors, primary screen, biochemical, absorbance, HTS. Methionine sulfoxide reductase A (Bos taurus). purified bovine MsrA, absorbance read-out. inhibition, % at 15.5 µM. 0.75% of 360,000 active; in the data active = inhibition above about 4.5%;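 note: 0% = vehicle wells with enzyme and 100% = reference inhibitor wells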
sPLA2-III inh: human group III sPLA2 inhibitors, primary screen, biochemical, QFRET, BODIPY PC-A2 liposome substrate. Group 3 secretory phospholipase A2 (Homo sapiens), Q9NZ20. QFRET BODIPY PC-A2 liposome hydrolysis, fluorescence. inhibition, % at 12.2 µM. 0.56% of 370,000 active. AID 743126, 2013;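 active = inhibition above mean plus 3 SD of compounds lying within the high and low control bounds, cut at about 19% in these data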;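 note: 0% = median of test compound wells and 100% = no enzyme DMSO wells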
Target sequence (Q9NZ20 whole entry, looked up): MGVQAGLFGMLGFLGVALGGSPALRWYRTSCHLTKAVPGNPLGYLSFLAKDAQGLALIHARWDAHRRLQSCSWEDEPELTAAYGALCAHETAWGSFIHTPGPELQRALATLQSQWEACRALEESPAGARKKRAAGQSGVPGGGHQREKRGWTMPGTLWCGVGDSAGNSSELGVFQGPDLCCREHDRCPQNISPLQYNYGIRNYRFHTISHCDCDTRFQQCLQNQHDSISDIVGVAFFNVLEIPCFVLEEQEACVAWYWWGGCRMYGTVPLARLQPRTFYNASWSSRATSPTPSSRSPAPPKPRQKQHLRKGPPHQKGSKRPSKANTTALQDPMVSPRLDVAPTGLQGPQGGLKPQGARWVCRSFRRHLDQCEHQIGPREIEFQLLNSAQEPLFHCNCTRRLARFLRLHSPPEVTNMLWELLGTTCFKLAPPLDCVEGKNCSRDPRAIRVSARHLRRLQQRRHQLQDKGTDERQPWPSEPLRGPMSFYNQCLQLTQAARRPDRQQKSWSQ
MsrA act: bovine MsrA enzyme activators, primary screen, biochemical, absorbance, HTS; Methionine sulfoxide reductase A (Bos taurus); purified bovine MsrA, absorbance read-out; activation, % at 10.6 µM; 0.3% of 360,000 active; AID 602163, 2012; in the data active = activation above about 7.5%;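 note: 0% = vehicle and 100% = reference activator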
hGIII sPLA2 conf: human group III sPLA2 inhibitors, confirmation, biochemical, QFRET, triplicate; shares compounds with sPLA2-III inh; recombinant hGIII-sPLA2, BODIPY PC-A2 QFRET fluorescence; inhibition, % at 12.2 µM; 34% of 2,000 active;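 active = mean inhibition across triplicates above the hit cutoff set in the earlier primary screen, cut at about 19% in these data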;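 note: 0% = enzyme with DMSO and 100% = DMSO wells lacking enzyme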
BODIPY interf: 535nm fluorescence optical interference, confirmation, artefact control for HGIII-sPLA2 inhibitor project, biochemical, QFRET; shares compounds with sPLA2-III inh; BODIPY FL product fluorescence interference; inhibition, % at 12.2 µM; 8.5% of 2,000 active;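 active = average inhibition above the solvent-only control mean plus 3 SD, cut at about 6% in these data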;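 note: 0% = DMSO with substrate plus product and 100% = DMSO with substrate alone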
* hit, by the source's call; . = no result shown. Compounds with a hit are over-represented: about 2.8% of the library has one in this group of screens.

SMILES	rCAG RNA binder	MsrA inh	sPLA2-III inh	MsrA act	hGIII sPLA2 conf	BODIPY interf
Cc1ccc(-c2cn(-c3ccccc3F)c(=S)[nH]2)cc1	6.4	0.7	26.9*	-0.1	23.6*	4.4
O=C(N/N=C/c1sc(N2CCOCC2)nc1-c1ccccc1)c1ccccc1Cl	-2.3	0.3	4.8	-10.7	.	.
O=c1oc2cc(O)ccc2s1	0.3	2.6	19.7*	1.3	3.5	-1.7
Cc1nn(CC(=O)NNC(=S)Nc2ccccc2)c(C)c1[N+](=O)[O-]	4.2	0.0	19.7*	2.9	21.9*	0.1
O=C(Nc1ccc(Cl)cc1)OCC12COCN1COC2	1.3	-1.6	2.9	.	.	.
Cc1ccc(C(=O)Nc2nnc(S(=O)(=O)N3CCC(C)CC3)s2)cc1	4.6	0.1	6.9	-1.4	.	.
CCCCn1c(-c2csc(CC)c2)n[nH]c1=S	-1.6	0.2	19.8*	-2.4	24.9*	-1.9
O=S(=O)(NCCc1csc(-c2cccnc2)n1)c1cc(F)ccc1F	-3.2	-0.4	-2.0	-0.9	.	.
O=C(NCc1cccnc1)c1cc(C2CCCN(C(=O)c3cccs3)C2)on1 (stereo not drawn)	-0.1	0.7	3.6	-1.6	.	.
Cc1cccc(NC(=O)NNC(=O)c2ccc(C)c([N+](=O)[O-])c2)c1	3.0	-1.3	-14.0	-1.1	.	.
CCCCc1ccc(NC(=S)N2CCCC2)cc1	-2.1	-0.7	20.3*	-4.7	10.4	-8.6
CCOc1ccc2[nH]c(=O)c(CN(Cc3cccs3)Cc3nnnn3C(C)(C)CC)cc2c1	0.4	-0.5	-12.2	-2.6	.	.
Oc1cccc(Nc2c3ccccc3nc3ccccc23)c1	9.2	0.1	2.1	-1.3	.	.
COc1cccc(CNC(=O)c2cc(C)nc3ccccc23)c1	-0.5	-0.5	7.7	-1.9	.	.
COc1cccc(-n2sc3c(c2=S)-c2cc(OC)ccc2NC3(C)C)c1	3.9	1.2	27.4*	-2.4	17.1	0.0
O=C(Nc1ccc(Cl)cc1C(=O)N1CCOCC1)c1ccco1	-1.5	-0.3	19.9*	-3.7	2.0	-4.3
C=CCOC(=O)C1=C[C@H](C2CCCCC2)[C@@H](CCCO)[C@H](OCC)O1	-9.4	-0.9	-6.6	0.2	.	.
CP(C)(=O)CCP(=O)(c1ccccc1)c1ccccc1	-1.1	0.6	19.4*	-5.2	17.1	1.9
CCOc1ccc(NCC2CCOC(C)(C)C2)cc1 (stereo not drawn)	-5.0	0.2	19.6*	0.2	11.5	-3.9
O=C(NCCN1CCCCC1)c1ccco1	-0.4	0.8	5.8	-2.5	.	.
O=C(NCc1cccs1)c1cnn2cccnc12	-1.6	0.7	24.3*	-2.8	-4.8	-4.6
Cc1c(CC(=O)NC(C)C)c(=O)oc2cc3c(cc12)CCC(C)(C)O3	-6.5	2.8	3.1	-3.5	.	.
CCCSc1nc2c([nH]1)c(=O)n(C)c(=S)n2C	1.7	1.3	19.7*	-2.1	6.7	1.1
CC1CCCCC1=NNC(=O)c1ccccc1 (stereo not drawn)	1.9	0.1	1.7	-2.2	.	.
COCCn1cnc2c(c1=O)c1nc3ccccc3nc1n2/N=C/c1ccco1	2.1	1.3	19.4*	-6.0	5.3	-8.9
CC(=O)NC(c1ccc(Cl)cc1Cl)c1ccc2cccnc2c1O (stereo not drawn)	8.4	0.6	19.4*	-1.1	23.0*	-8.8
Cc1ccccc1-c1csc(N)n1	-0.3	1.6	4.3	-2.8	.	.
CC(C)Cn1c(/C=N/Nc2nc3ccccc3[nH]2)nc2ccccc21	6.0	2.6	28.7*	-6.9	39.0*	-8.3
CCOC(=O)N1CCN(C(=O)/C(=C\c2ccc(SC)cc2)NC(=O)c2ccccc2)CC1	6.3	2.1	-7.0	-1.8	.	.
CC(=C1N=C(c2ccccc2)OC1=O)c1cccs1	4.6	0.3	0.2	.	.	.
